The entries come from a sample that favours hits as a whole.
PglD DTNB = inhibitors of Campylobacter jejuni PglD acetyltransferase | AID 602405 | 360,000 compounds, 0.098% hits | inhibition, % at 12.5 µM | purified PglD enzyme, DTNB colorimetric CoA detection; in the data active means inhibition above about 16%, passing the limit was not always enough; inconclusive means no clear call, values can overlap the other calls
Glyco luc inh = N-linked glycosylation inhibition. AID 588692. D54 ERlucT glycosylation luciferase reporter, 24 h; percent of 100 nM tunicamycin response. 360,000 compounds, 0.23% hits. reporter increase, % at 12.5 µM;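 active means mean luciferase reporter signal, scaled so untreated is 0 and the glycosylation-blocking control 100, at or above a set limit in every replicate; inconclusive means mean reaches the limit but not every replicate does; inactive means mean below the limit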;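 further: luciferase carries N-glycosylation sites so blocking glycosylation raises the light; 0% = median of neutral control wells and 100% = median of 100 nM tunicamycin wells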
DENV2 CPE rescue = DENV2-induced cell death inhibition; DENV2-infected cells, cytopathic effect rescue, plate reader; CPE inhibition, % at 9.99 µM; 350,000 compounds, 1.7% hits; in the data active means CPE inhibition above about 20%, passing the limit was not always enough; inconclusive means no clear call, values can overlap the other calls; tested in BHK-21 cells;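 further: 0% = median of neutral control wells and 100% = median of positive control wells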
Rtt109 HAT inh = inhibitors of Candida albicans Rtt109/Vps75 histone acetyltransferase; Q5AAJ8; purified Rtt109/Vps75, ThioGlo CoA-SH fluorescence, 4 h; inhibition, % at 34.9 µM; 330,000 compounds, 0.16% hits; AID 540336;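 active means inhibition of at least 50% in every replicate; inconclusive means best replicate reaches 50% inhibition but some replicates fall short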
Target sequence (Q5AAJ8 whole entry, looked up): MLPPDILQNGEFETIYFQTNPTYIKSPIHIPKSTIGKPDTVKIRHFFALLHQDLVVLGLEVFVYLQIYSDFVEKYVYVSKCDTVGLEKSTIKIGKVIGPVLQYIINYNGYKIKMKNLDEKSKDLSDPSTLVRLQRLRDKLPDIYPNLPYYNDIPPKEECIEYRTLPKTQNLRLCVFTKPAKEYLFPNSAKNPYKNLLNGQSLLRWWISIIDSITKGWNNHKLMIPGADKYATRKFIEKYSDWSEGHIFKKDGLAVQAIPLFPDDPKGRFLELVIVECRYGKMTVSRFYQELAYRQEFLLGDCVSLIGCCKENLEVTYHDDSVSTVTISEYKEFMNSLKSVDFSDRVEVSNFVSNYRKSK
The depositor's hits bear a star.

What do the screens show for `C[C@@H]1CN([C@@H](C)CO)C(=O)Cc2cc(NC(=O)Nc3ccc(F)cc3)ccc2O[C@H]1CN(C)S(=O)(=O)c1ccc(Cl)cc1`?
PglD DTNB: -2.6; DENV2 CPE rescue: 0.5

How did C[C@@H]1COC(=O)[C@H](Cc2ccc(F)cc2)C/C=C\C[C@@H](CC(=O)N[C@H](CO)Cc2ccccc2)C(=O)N1 do in these assays?
PglD DTNB: -3.3; Glyco luc inh: 3.5; DENV2 CPE rescue: 40.8*; Rtt109 HAT inh: -0.1

Results for O=C(C[C@H]1CC[C@H](NC(=O)C2CCC2)[C@@H](CO)O1)NC1CCC1 ?
PglD DTNB: -1.9; DENV2 CPE rescue: 40.5*

What do the screens show for `COc1ccc(S(=O)(=O)N(C)C[C@@H]2Oc3ccc(NS(=O)(=O)c4ccc(F)cc4)cc3CC(=O)N([C@@H](C)CO)C[C@@H]2C)cc1`?
DENV2 CPE rescue: 1.3

Results for O=S(=O)(NN=Cc1cccc(Cl)c1)c1ccccc1 ?
Glyco luc inh: 1.1; DENV2 CPE rescue: 27.7*

How did O=C(c1ccc(-c2cccc(C(F)(F)F)c2)o1)N1CCCCCCC1 do in these assays?
Glyco luc inh: 0.7; DENV2 CPE rescue: 3.5

Results for COc1ccc(NC(=O)N(C)C[C@H]2Oc3ncc(C#CCC(C)C)cc3C(=O)N([C@@H](C)CO)C[C@@H]2C)cc1 ?
PglD DTNB: -1.2; DENV2 CPE rescue: 8.5

How did COCC(=O)N(C)C[C@H]1Oc2cc(-c3ccncc3)ccc2S(=O)(=O)N([C@H](C)CO)C[C@H]1C do in these assays?
PglD DTNB: 0.3; DENV2 CPE rescue: 74.4*

What do the screens show for `COc1ccc(CCN2CC(C(=O)N(C)CCn3nc(C)cc3C)CCC2=O)cc1` (centres undefined)?
PglD DTNB: 0.6; Glyco luc inh: 1.0; DENV2 CPE rescue: 0.3; Rtt109 HAT inh: 4.5

How did C[C@H](CO)N1C[C@H](C)[C@@H](CN(C)C(=O)Nc2cccc3ccccc23)Oc2ccc(NS(=O)(=O)c3ccccc3)cc2C1=O do in these assays?
PglD DTNB: 1.6; DENV2 CPE rescue: 0.0

What do the screens show for `CCNC(=O)C[C@H]1CC[C@H]2[C@@H](COc3ccc(NC(=O)c4ccc(F)c(F)c4)cc3C(=O)N2C)O1`?
PglD DTNB: 1.2; DENV2 CPE rescue: -8.6

Results for C/C=C/c1ccc([C@H]2[C@@H](CO)N3C(=O)CN(S(=O)(=O)c4cccc(F)c4)C[C@H]23)cc1 ?
DENV2 CPE rescue: 4.1

Results for CCc1nnc(NC(=O)CN2C(=O)c3ccccc3C2=O)s1 ?
PglD DTNB: 1.3; Glyco luc inh: 2.8; Rtt109 HAT inh: 54.6*

What do the screens show for `Cc1noc(C)c1NC(=O)Nc1cccc2c1O[C@@H](CN(C)S(C)(=O)=O)[C@@H](C)CN([C@@H](C)CO)C2=O`?
DENV2 CPE rescue: 30.8

Results for COc1ccc(NC(=O)Nc2ccc3c(c2)C(=O)N([C@@H](C)CO)C[C@H](C)[C@H](CN(C)S(=O)(=O)c2ccc(Cl)cc2)OCCCC[C@@H](C)O3)cc1 ?
PglD DTNB: -1.9; DENV2 CPE rescue: inconclusive

How did c1ccc(Cc2nnc(Sc3ccccc3)c3ccccc23)cc1 do in these assays?
PglD DTNB: 1.1; Glyco luc inh: 36.0*; DENV2 CPE rescue: 2.9; Rtt109 HAT inh: 6.3

How did CO[C@H]1CN(C)C(=O)c2cc(NC(=O)Nc3ccccc3F)ccc2OC[C@H](C)N(C(C)=O)C[C@H]1C do in these assays?
PglD DTNB: -2.8; DENV2 CPE rescue: 21.4*

How did COc1ccc(NC(=O)Nc2cccc3c2O[C@@H](CN(C)C(=O)NC(C)C)[C@@H](C)CN([C@@H](C)CO)C3=O)cc1 do in these assays?
PglD DTNB: 3.1; DENV2 CPE rescue: 38.5*

How did C[C@@H]1CN([C@@H](C)CO)C(=O)c2cccc(N(C)C)c2O[C@H]1CN(C)Cc1ccc2c(c1)OCO2 do in these assays?
PglD DTNB: 2.9; DENV2 CPE rescue: -0.4

How did COc1ccc(CN(C)C[C@H]2OCCCC[C@@H](C)Oc3ccc(NC(=O)CCCN(C)C)cc3C(=O)N([C@@H](C)CO)C[C@H]2C)cc1 do in these assays?
PglD DTNB: -0.1; DENV2 CPE rescue: -5.1

Results for CC1(C)CC(=O)C2=C(C1)Nc1cc3c(cc1C2c1ccc2c(c1)OCO2)OCO3 (centres undefined) ?
PglD DTNB: 5.4; Glyco luc inh: 0.5; DENV2 CPE rescue: 38.2*; Rtt109 HAT inh: -95.3

How did COc1ccc(-c2oc(=O)c3cc(OC)c(OC)cc3c2/C=C/c2cccc([N+](=O)[O-])c2)cc1 do in these assays?
PglD DTNB: 3.4; Glyco luc inh: -6.3; DENV2 CPE rescue: 33.7*; Rtt109 HAT inh: 14.3

How did CO[C@H]1CN(C)C(=O)c2cc(NS(=O)(=O)c3ccc(-c4ccccc4)cc3)ccc2OC[C@H](C)NC[C@@H]1C do in these assays?
PglD DTNB: -1.5; DENV2 CPE rescue: 23.1*
